Screens from PubChem BioAssay.
Myeloid diff MLP: myeloid differentiation induction; ER-HoxA9 myeloid progenitors, lysozyme-GFP differentiation, flow cytometry; calls only at 10 µM; 360,000 compounds, 1% hits; AID 624256;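 active = normalized GFP-positive differentiation at or above the plate's own cutoff, the solvent-only control mean plus 3 SD; inconclusive = no clear call, values can overlap the other calls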;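 also: cells exposed to compound for four days before flow analysis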
NPR1 activator: GC-A (human) enzyme activation. P16066. HEK293 GC-A cells, cGMP TR-FRET, EC30 ANP; 0% at EC30 ANP, 100% saturating ANP. activation, % at 10 µM. 370,000 compounds, 0.14% hits; in the data active = activation above about 40%
Granule exo inh: blocks lytic granule exocytosis; TALL-104 LAMP-1 surface exposure, flow cytometry; cells stimulated with thapsigargin and PMA; inhibition, % at 10 µM; 360,000 compounds, 0.66% hits; AID 651702;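 active = inhibition above about 55%, limit read from the data; inconclusive = no clear call, values can overlap the other calls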
GC-B act: GC-B (human) receptor activation; HEK293-GC-B cells, CNP EC30, cGMP TR-FRET; 0% at EC30 CNP, 100% saturating CNP; activation, % at 10 µM; 370,000 compounds, 0.11% hits; AID 1920062;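 active = activation at 10 µM reaching about 35% in either raw or pattern-adjusted values, limit read from the data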
Target sequence (P20594 whole entry, looked up): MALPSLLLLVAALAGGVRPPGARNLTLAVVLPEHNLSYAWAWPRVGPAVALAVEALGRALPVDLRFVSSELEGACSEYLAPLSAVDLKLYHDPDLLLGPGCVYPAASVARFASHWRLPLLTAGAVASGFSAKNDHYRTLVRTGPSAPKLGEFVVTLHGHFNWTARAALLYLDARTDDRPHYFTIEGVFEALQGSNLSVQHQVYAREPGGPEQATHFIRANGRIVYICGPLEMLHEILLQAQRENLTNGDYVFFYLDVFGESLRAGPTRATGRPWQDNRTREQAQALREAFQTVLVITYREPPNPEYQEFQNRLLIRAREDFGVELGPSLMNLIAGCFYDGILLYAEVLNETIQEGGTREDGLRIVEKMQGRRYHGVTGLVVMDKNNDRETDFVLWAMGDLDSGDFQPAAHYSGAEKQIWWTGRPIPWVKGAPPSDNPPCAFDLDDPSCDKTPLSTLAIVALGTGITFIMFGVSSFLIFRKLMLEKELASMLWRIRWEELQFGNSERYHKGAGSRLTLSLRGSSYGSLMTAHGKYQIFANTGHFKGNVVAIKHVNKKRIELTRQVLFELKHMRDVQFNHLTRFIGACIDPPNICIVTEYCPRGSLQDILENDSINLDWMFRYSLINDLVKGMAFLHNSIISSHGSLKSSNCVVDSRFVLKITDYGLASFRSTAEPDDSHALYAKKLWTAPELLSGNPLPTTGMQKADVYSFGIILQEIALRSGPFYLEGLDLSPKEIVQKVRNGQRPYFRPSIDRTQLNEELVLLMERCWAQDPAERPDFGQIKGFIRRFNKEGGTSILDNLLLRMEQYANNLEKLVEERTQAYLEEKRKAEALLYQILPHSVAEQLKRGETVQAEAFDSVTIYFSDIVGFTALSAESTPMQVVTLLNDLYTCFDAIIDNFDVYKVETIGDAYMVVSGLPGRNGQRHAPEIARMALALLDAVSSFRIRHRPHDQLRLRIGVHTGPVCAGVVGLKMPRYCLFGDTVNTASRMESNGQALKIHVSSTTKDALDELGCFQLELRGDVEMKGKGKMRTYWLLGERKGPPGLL
Granule exo CP1: lytic granule exocytosis inhibition. 1,500 compounds, 11% hits. inhibition, % at 10 µM. shares compounds with Granule exo inh. TALL-104 cells, LAMP-1 externalization, flow cytometry; stimulated with PMA plus thapsigargin; in the data active = inhibition above about 60%;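 also: 0% = stimulated vehicle wells and 100% = unstimulated wells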
Active calls of the source: *; i = inactive; ? = inconclusive; / = no result given. Compounds with a hit are over-represented: about 1.8% of the library has one in this group of screens.

SMILES	Myeloid diff MLP	NPR1 activator	Granule exo inh	GC-B act	Granule exo CP1
CNc1ccccc1/C(O)=C(\C#N)C(=O)NCc1cccs1	/	-2.8	/	2.1	/
COc1ccc(N=C(N)NC(=O)OCc2ccccc2)cc1	/	0.7	/	8.1	/
CCOC(=O)C1(C)CCCN(C(=O)c2c(-c3ccccc3)noc2C)C1 (stereo not given)	i	-1.2	-1.2	-9.0	/
CCCN(C(=O)COc1ccc(Cl)cc1Cl)c1c(N)n(Cc2ccccc2)c(=O)[nH]c1=O	i	-5.9	83.1*	-5.8	-3.4
CC(=O)c1cccc(CN(C)CC2CCCN(CCc3ccccc3C)C2)c1 (stereo not given)	i	-11.5	35.0	2.1	/
Cc1cc(Br)ccc1OCc1nnc(-c2ccccc2)o1	i	-2.5	73.4*	-12.9	-4.7
CCOC(=O)c1ccc(NC(=O)COc2ccc(CNC3CCCCC3)cc2OC)cc1	i	0.6	59.9*	-6.9	-11.5
CC(=O)N1CCSc2ccc(S(=O)(=O)NCCc3ccc(C)cc3)cc21	i	1.8	62.5*	3.7	-10.2
CCC(=O)Nc1cc2[nH]c(=O)cc(C)c2cc1C	i	-0.1	58.5*	-2.5	-3.2
Cc1cccc(N(C)S(=O)(=O)c2ccc(-c3cnc(C4CC4)o3)cc2)c1	?	-0.2	-0.4	-1.5	/
Cc1nc2c(-c3ccc(F)cc3)c(C)nn2c(C)c1CCC(=O)Nc1ccccc1	i	-4.2	-4.1	7.4	/
O=C(CC1Nc2cccc3cccc(c23)NC1=O)Nc1ccc(F)cc1 (stereo not given)	i	-6.2	-0.1	2.2	/
CN(CCOC(=O)c1cc2ccccc2o1)C1CN(Cc2cn(Cc3ccccc3Cl)nn2)S(=O)(=O)C1 (stereo not given)	/	0.4	/	-9.7	/
CCCCn1c(N2CCC(Cc3ccccc3)CC2)nc2c1c(=O)[nH]c(=O)n2C	i	-1.4	88.4*	4.7	4.2
CCC1(C)CC(CCNS(=O)(=O)c2ccc(C)cc2)(c2ccc(C)cc2)CCO1 (stereo not given)	i	-9.4	57.1*	-11.8	-12.1
CN1CCCC1CCNc1ccc2c(=O)c3ccccc3oc2c1 (stereo not given)	i	9.9	-4.1	-0.8	/
O=C1NC[C@H](Cc2ccccc2)N(CCc2cccc(F)c2)C1=O	i	-0.5	61.3*	-2.9	-12.9
Cc1ccc(OCc2ccc(-c3ccccc3)cc2)c([N+](=O)[O-])n1	i	10.2	88.1*	4.2	-3.4
CC(C)(C)c1cc(C(=O)Nc2ccc(F)cc2)n(Cc2ccc(F)cc2)n1	i	1.0	66.7*	-2.6	2.9
CCCCn1c(=O)[nH]c(=O)c2c1nc(-c1ccncc1)n2CCOC	i	2.4	-1.4	5.7	/
CCCCC(=O)NNC(=O)c1c(O)c2ccccc2[nH]c1=O	i	2.2	-5.2	-0.1	/
Cc1ccc(C)c(N2CCN(S(=O)(=O)c3c(C(=O)N4CCCCC4)c(C)n(C)c3C)CC2)c1	i	5.2	-0.6	-1.9	/
COc1ccc(OCC(=O)Nc2ccc(S(=O)(=O)Nc3cc(C)nc(C)n3)cc2)cc1	i	-1.7	0.0	0.0	/
O=C(OCc1nc2ccccc2s1)c1ccco1	i	1.9	74.6*	5.6	-4.3
CCCCOn1c(C)c(C(=O)OCC)c2c3nonc3ccc21	i	15.9	86.9*	-4.0	36.3
SMILES	Myeloid diff MLP	NPR1 activator	Granule exo inh	GC-B act	Granule exo CP1
CCOc1ccccc1CNC(=O)C1CCN(c2nnc(C)c3c(C)n(-c4ccc(C)cc4)nc23)CC1	?	-1.9	57.6*	1.6	88.5*
CCCN1CCC(NCc2cn(C)nc2-c2ccc(Oc3ccccc3)cc2)CC1	i	-1.8	76.6*	-5.1	17.0
Nc1c(Cl)cc(-c2csc(NC(CO)c3nc4ccccc4n3CCOCCO)n2)cc1Cl (stereo not given)	i	-4.2	70.2*	-2.0	-1.1
N#Cc1nnn2c1nc(N)c1c(Cl)cccc12	i	18.0	-4.4	3.1	/
COc1cccc(CN2C(=O)[C@H]3Cc4c([nH]c5ccccc45)C(C)(C)N3C2=O)c1	i	6.6	77.9*	11.3	-8.8
CCOCCCNC(=S)N1CCCN(c2nc3c(C)c(C)ccc3cc2C#N)CC1	i	-15.1	90.6*	-15.1	78.9*
COc1ccc(F)cc1-c1cc(NC(C)=O)c2ncc(-c3cccc(C(F)(F)F)c3)n2c1	i	-2.9	58.3*	13.9	42.7
N#C/C(=C\c1ccc(N2CCOCC2)o1)C(=O)NCC1CCCO1 (stereo not given)	i	-12.2	-3.0	-11.5	/
COc1ccc(Cn2nnnc2C(C(C)C)N(Cc2ccco2)Cc2cccs2)cc1 (stereo not given)	i	-15.0	57.2*	-2.1	-14.0
COc1ccc(OC)c(CN2CCC(Cc3ccccc3)CC2)c1	i	-6.4	59.9*	-2.2	-12.2
COc1cc(C(O)c2nc(-c3cc4ccccc4o3)cs2)ccc1F (stereo not given)	i	3.6	4.7	2.0	/
CCOC(=O)CC(=O)CSc1nc(-c2cccnc2)cc(C)c1C#N	i	3.2	2.2	-0.9	/
CCOc1ccc(CNC(=O)CCn2c(=O)oc3ccccc32)cc1OC	i	1.1	0.2	1.6	/
CCc1ccc(CNC(=O)C2CCCN(c3nnc(C)c4c(C)n(-c5ccccc5)nc34)C2)cc1 (stereo not given)	i	-5.3	57.7*	-9.7	87.2*
CCN(CC)CCCNc1nc2cc(OC)c(OC)cc2c2nc(-c3ccccc3)nn12	i	-7.2	15.8	-0.5	/
Cc1ccc(-c2nn(-c3ccccc3)cc2CNCc2ccccc2)cc1	i	-7.5	70.3*	-10.6	91.7*
Cc1ccc(C)c(NC(=O)COC(=O)c2cc(=O)c3ccccc3o2)c1	i	/	73.3*	/	-11.9
CCOC(=O)c1c(CN2CCN(CCO)CC2)n(-c2ccccc2)c2cc(Br)c(O)cc12	i	-35.0	78.9*	-12.8	-0.7
O=S1(=O)C=C[C@H](COCc2ccccc2)N1	i	0.3	-1.8	5.3	/
COc1ccc(COc2cc(-c3cccc(OC)c3)nc3ccc(NC(=O)c4ccc(C)cc4)cc23)cc1	?	24.1	8.3	26.1	/
Cc1cc(C)nc(Nc2nc(-c3ccccc3)cs2)n1	i	2.0	76.5*	-1.8	-5.7
CCCCN(CC(O)COc1cccc(C)c1)CC(O)COc1cccc(C)c1 (stereo not given)	i	-5.8	82.8*	-4.8	-4.3
